Screening data from PubChem.
Hits are enriched below; roughly 2.3% of the tested compounds scored in any of these assays.
Bcl-xL primary = inhibitors of human Bcl-xL, primary screen, biochemical, fluorescence polarization, HTS | inhibition, % at 10.9 µM | hit rate 0.7% among 320,000 | Bcl-2-like protein 1 (Homo sapiens), Q07817 | GST-Bcl-xL / FITC-Bim BH3 peptide fluorescence polarization;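 active = inhibition above the mean of all tested compounds plus 3 SD, cutoff set per campaign, cut at about 30% in these data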;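 also: 0% = DMSO wells and 100% = unlabeled Bim-BH3 peptide competitor; inhibitors lower millipolarization by displacing the labeled peptide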
Target sequence (Q07817 whole entry, looked up): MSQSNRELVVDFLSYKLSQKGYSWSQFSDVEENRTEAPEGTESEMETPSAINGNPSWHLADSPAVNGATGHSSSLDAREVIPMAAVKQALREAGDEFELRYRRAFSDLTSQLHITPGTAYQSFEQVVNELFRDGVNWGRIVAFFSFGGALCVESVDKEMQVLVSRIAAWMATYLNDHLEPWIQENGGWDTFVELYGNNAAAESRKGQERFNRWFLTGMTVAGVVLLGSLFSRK
Mcl-1 Bim block = inhibitors of Bim peptide binding to Mcl-1, primary screen, biochemical, bead-based flow cytometry, multiplex; Induced myeloid leukemia cell differentiation protein Mcl-1 (Homo sapiens), Q07820; Bim peptide-Mcl-1 binding; inhibition, % at 10 µM; hit rate 0.1% among 190,000; in the data active = inhibition above about 40%;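 also: 0% = no compound tracer wells and 100% = peptide blocker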
Target sequence (Q07820 whole entry, looked up): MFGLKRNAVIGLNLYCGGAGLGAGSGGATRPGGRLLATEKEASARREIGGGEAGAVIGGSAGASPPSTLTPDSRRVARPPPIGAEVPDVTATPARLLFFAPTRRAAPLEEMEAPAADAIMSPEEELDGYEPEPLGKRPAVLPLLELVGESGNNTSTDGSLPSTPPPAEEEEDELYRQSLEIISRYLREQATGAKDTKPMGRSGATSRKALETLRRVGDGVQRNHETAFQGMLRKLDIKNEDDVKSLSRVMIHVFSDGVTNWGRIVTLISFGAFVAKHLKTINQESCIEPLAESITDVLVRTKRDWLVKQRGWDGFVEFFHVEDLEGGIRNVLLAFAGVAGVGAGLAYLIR
MCL1-BIM inh = inhibitors of MCL1 binding to BIM-BH3, primary screen, biochemical, fluorescence polarization; Induced myeloid leukemia cell differentiation protein Mcl-1 (Homo sapiens), Q07820; hit rate 0.68% among 320,000; GST-MCL1 / FITC-Bim-BH3 fluorescence polarization; inhibition, % at 10.9 µM;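 active = inhibition above the mean inhibition of all tested compounds plus 3 SD, set per campaign, cut at about 40% in these data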;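 also: 0% = DMSO wells and 100% = unlabeled Bim-BH3 peptide control; higher means more loss of mP so more displacement of Bim peptide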
Mcl1-Noxa inh = Mcl-1/Noxa binding inhibitors, primary screen, biochemical, TR-FRET, 1536-well. TR-FRET Mcl-1/Noxa peptide binding, 2 h. inhibition, % at 21.7 µM. Induced myeloid leukemia cell differentiation protein Mcl-1 (Homo sapiens), Q07820. hit rate 1.5% among 220,000;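 active = compounds that cut the protein-peptide binding signal by more than 50% relative to plate controls in a single-dose test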;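 also: His-tagged Mcl-1 with rhodamine Noxa BH3 peptide and terbium anti-His antibody; 0% = Mcl-1 plus Noxa peptide wells and 100% = peptide-only wells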
Mcl1-Bid inh = Mcl-1/Bid binding inhibitors, primary screen, biochemical, TR-FRET, 1536-well; Induced myeloid leukemia cell differentiation protein Mcl-1 (Homo sapiens), Q07820; AID 1021, 2008; TR-FRET Mcl-1/Bid-Dy647 peptide binding; hit rate 0.97% among 220,000; inhibition, % at 21.7 µM;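 active = compounds that cut the binding signal by more than half at the single screening dose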;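 also: His-tagged Mcl-1 with europium anti-His antibody binding Bid BH3 peptide; 0% = Mcl-1 plus peptide wells and 100% = peptide-only wells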
GLD-1 TGE inh = GLD-1/TGE RNA complex disruptors, primary screen, biochemical, fluorescence polarization. purified GLD-1 + fluorescein TGE RNA. AID 2280, 2010. inhibition, % at 5.96 µM. hit rate 0.44% among 320,000;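 active = percent inhibition above a per-plate cutoff, the plate mean of test compounds plus 3 SD, cut at about 30% in these data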;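 also: 0% = DMSO wells with GLD-1 and probe and 100% = wells lacking GLD-1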
GLD-1 TGE cf = GLD-1/TGE RNA binding inhibitors, retest, confirmation, biochemical, fluorescence polarization, triplicate. shares compounds with GLD-1 TGE inh. GLD-1/FL-TGE RNA fluorescence polarization. inhibition, % at 5.96 µM. hit rate 10% among 550. AID 2459, 2010;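 active = average inhibition across triplicates above the hit cutoff set in the primary screen, cut at about 32% in these data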;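 also: 0% = GLD-1 with RNA probe and DMSO and 100% = wells lacking GLD-1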
Numbers without * were called inactive; . = no result given.

SMILES	Bcl-xL primary	Mcl-1 Bim block	MCL1-BIM inh	Mcl1-Noxa inh	Mcl1-Bid inh	GLD-1 TGE inh	GLD-1 TGE cf
CN1CCN(C(=S)c2ccc([N+](=O)[O-])cc2)CC1	3	-6	2	-10	-12	79*	0
CCCn1c(N)c(N(CCOC)C(=O)Cc2ccc(S(=O)(=O)N3CCOCC3)s2)c(=O)[nH]c1=O	41*	.	39	.	.	38*	51*
CCc1n[nH]c(=S)n1/N=C/c1cc(Br)c(O)c(OC)c1	-5	.	-6	15	-75	56*	7
Oc1cc(NCCc2cccnc2)cc2cccnc12	.	.	.	.	.	39*	24
COC(=O)C(N)Cc1ccc(O)c(O)c1 (configuration not stated)	11	3	11	16	-13	71*	7
O=C(NCCCNC(=O)c1ccccc1F)c1ccco1	-1	.	-3	.	.	-2	.
CCOC(=O)CCC(=O)NCc1ccc2c(c1)cc(C)n2C	38*	2	44*	6	-32	31*	11
CNC[C@H]1Oc2c(NS(=O)(=O)c3cccs3)cccc2C(=O)N([C@H](C)CO)C[C@@H]1C	.	.	.	.	.	-6	.
Nc1cccc2c1C(=O)N(Cc1cccc(Cl)c1)C2=O	22	-1	23	6	11	32*	39*
CC(C)=C1Cc2ccccc2C1=O	0	2	1	-2	-41	-1	.
Cc1ccccc1OC(=O)C1C(c2ccccc2)C(C(=O)O)C1c1ccccc1 (configuration not stated)	-2	-3	-7	7	5	39*	3
Cc1cnc(NC(=O)Cc2ccc(S(=O)(=O)N3CCOCC3)s2)s1	.	.	.	.	.	48*	-5
Cc1cc2cc(CNC(=O)c3ccco3)ccc2n1C	38*	.	41*	8	-115	34*	3
CCOC(=O)C1=C(Cc2ccc(F)cc2)C(=O)c2ccccc2C1=O	35*	0	41*	46	-4	66*	2
O=[N+]([O-])c1ccc2nc(-c3cccnc3)[nH]c2c1	1	.	-5	.	.	8	.
N#Cc1c(NCCCO)nc(NCc2ccccc2)c2c1CCN(Cc1ccccc1)C2	31*	1	34	2	-31	33*	14
CCN(CC)S(=O)(=O)c1ccc(N2CCCC2)c(NS(=O)(=O)c2ccc(F)cc2)c1	5	0	12	23	-34	34*	57*
Cc1cc2ccccc2n1CCNC(=O)C1CC1	22	.	23	.	.	35*	13
CCC12OC(=N)C(C#N)(C1C)C(C#N)(C#N)C(c1ccccc1)O2 (configuration not stated)	21	-1	25	19	-13	33*	-1
O=C(NCCOc1ccccc1)c1cc([N+](=O)[O-])ccc1N1CCOCC1	2	.	0	.	.	-5	.
CCc1ccc(C2C(C#N)=C(N)C(C#N)(C#N)C3=CCC(C(C)(C)C)CC32)cc1 (configuration not stated)	41*	-1	28	0	-9	41*	5
OCCC1CN(Cc2cc(F)ccc2-n2cccn2)CCN1Cc1ccc(F)cc1 (configuration not stated)	-1	.	-2	13	-13	-4	.
Cc1cc(C)cc(NS(=O)(=O)c2ccc3[nH]cc(C(=O)NCc4ccco4)c(=O)c3c2)c1	11	-2	4	32	5	4	.
COc1ccc(Br)cc1CN1CCC(N2CCCC2)CC1	7	.	0	.	.	0	.
COc1ccc(NC(=O)c2sc3nc(C)cc(C)c3c2N)cc1	1	.	-2	.	.	9	.
SMILES	Bcl-xL primary	Mcl-1 Bim block	MCL1-BIM inh	Mcl1-Noxa inh	Mcl1-Bid inh	GLD-1 TGE inh	GLD-1 TGE cf
Cc1ccc(C(O)Cn2nc(C)cc2C)cc1 (configuration not stated)	6	.	-1	.	.	3	.
CCSC1(SCC)N=C(N)C2(C#N)C(c3ccccc3)NC3=C(CCC3)C12C#N (configuration not stated)	27	0	26	-1	-54	50*	-2
Cc1cc2ccccc2n1CCNC(=O)c1cccs1	42*	6	39	12	-9	49*	6
O=C(CCNC(=O)C1CCN(S(=O)(=O)c2ccc(F)cc2)CC1)NCc1cccc(Cl)c1	3	.	3	.	.	6	.
Nc1nnnn1/N=C/c1cc(Cl)cc(Cl)c1OCc1ccc(Cl)cc1Cl	4	0	11	9	-22	-7	.
Cc1ccc(/C=C/C(=O)Nc2nnc(C)s2)o1	7	-10	6	13	-35	3	.
CS(=O)(=O)c1ccc(Cl)c(NC(=O)CNC(=O)c2ccc3c(c2)OCO3)c1	.	.	.	.	.	-3	.
Cc1cc(O)ccc1C1(c2ccc(O)cc2C)OC(=O)c2ccccc21	6	-3	7	15	-14	7	.
Cc1[nH]n(C(N)=S)c(=O)c1C(c1ccccc1)C(C#N)C#N (configuration not stated)	7	-1	13	-21	-53	1	.
COC(=O)NNC(=O)C(C)Oc1ccc(Cl)cc1Cl (configuration not stated)	5	0	2	2	-12	7	.
Clc1ccc2c(N/N=C/c3cccnc3)ccnc2c1	3	2	-1	34	-29	6	.
O=C(CCN=C1NS(=O)(=O)c2ccccc21)OCc1nnc(-c2ccccc2)o1	-4	.	-8	.	.	-3	.
Cc1nn(Cc2noc(C(=O)NC3CCC(C)CC3)n2)c(C)c1Br (configuration not stated)	0	.	1	.	.	-1	.
CC(Nc1n[nH]c(=O)[nH]c1=O)C(=O)N/N=C/c1cccs1 (configuration not stated)	8	0	0	0	-19	7	.
CCOC(=O)c1c(NC(=O)Cn2c(C)nc3ccccc32)sc2c1CCC2	7	1	4	-19	-18	0	.
CC1CN(C(=O)C2CC2)C(C)CN1C(=O)C1CC1 (configuration not stated)	2	-5	3	-3	-11	34*	-5
CCOC(=O)C1CC(=O)c2cc(OC)c(OC)cc2C1 (configuration not stated)	-1	.	-1	4	-2	60*	1
